IDE exosite FP: insulin-degrading enzyme (human) exo-site inhibition; P14735; purified IDE, FL-6b probe fluorescence polarization; stronger effect = lower value; z-score at 20 µM; 6.3% of 17,000 active; AID 1259349;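 active = z-score of -3 or lower, meaning strong loss of probe binding signal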;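 note: His-tagged human IDE residues 42-1019 made in E. coli with 30 nM FL-6b probe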
Target sequence (P14735 42-1019 limits assumed): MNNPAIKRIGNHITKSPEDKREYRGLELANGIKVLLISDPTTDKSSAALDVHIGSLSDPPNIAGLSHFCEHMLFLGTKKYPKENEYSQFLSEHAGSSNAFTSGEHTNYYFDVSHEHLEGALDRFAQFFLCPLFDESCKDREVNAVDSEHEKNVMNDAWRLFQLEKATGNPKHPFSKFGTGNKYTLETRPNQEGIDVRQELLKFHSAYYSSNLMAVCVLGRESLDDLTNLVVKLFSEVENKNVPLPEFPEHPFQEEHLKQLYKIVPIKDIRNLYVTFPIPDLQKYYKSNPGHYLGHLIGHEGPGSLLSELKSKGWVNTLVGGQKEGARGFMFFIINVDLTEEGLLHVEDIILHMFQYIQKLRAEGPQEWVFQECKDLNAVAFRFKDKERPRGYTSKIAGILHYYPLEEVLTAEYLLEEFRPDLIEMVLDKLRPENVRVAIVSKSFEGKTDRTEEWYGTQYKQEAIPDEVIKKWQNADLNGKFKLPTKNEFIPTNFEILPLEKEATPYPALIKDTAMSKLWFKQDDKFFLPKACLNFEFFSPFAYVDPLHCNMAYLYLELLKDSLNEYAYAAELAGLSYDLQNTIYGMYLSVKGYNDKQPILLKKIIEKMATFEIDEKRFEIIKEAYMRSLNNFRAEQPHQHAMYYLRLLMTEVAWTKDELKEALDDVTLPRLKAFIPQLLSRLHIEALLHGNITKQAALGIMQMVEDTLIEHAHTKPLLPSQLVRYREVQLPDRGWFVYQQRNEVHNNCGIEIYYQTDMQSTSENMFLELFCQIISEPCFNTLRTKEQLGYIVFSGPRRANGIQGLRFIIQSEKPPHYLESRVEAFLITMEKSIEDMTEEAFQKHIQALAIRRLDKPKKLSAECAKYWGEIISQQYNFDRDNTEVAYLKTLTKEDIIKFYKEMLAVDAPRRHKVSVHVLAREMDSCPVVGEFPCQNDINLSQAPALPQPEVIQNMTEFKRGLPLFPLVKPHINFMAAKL
Each line names hits and unclear results; the compound was inactive in the other large screens. Shown is part of a subset that was picked to be rich in hits.

CCCNC(=O)N1CCC2(CC1)CN(C(=O)COC)[C@H](CO)c1[nH]c3cc(OC)ccc3c12	none
COc1ccccc1-c1ccc([C@H]2[C@H](C#N)N(C(=O)C3CCC3)[C@H]2CO)cc1	IDE exosite FP -8.1
C[C@H](O)C#Cc1ccc([C@H]2[C@H]3CN(C(=O)Nc4ccccc4)CCCCN3[C@H]2CO)cc1	none
O=C1CN(S(=O)(=O)Cc2ccccc2)C[C@@H]2[C@H](c3ccc(C#Cc4ccccc4)cc3)[C@@H](CO)N12	none
CN1CCCCN2[C@H](C1)[C@H](c1ccc(C#Cc3ccccc3F)cc1)[C@@H]2CO	IDE exosite FP -3.9
Cc1ccccc1S(=O)(=O)N1CCCCN2[C@H](CO)[C@@H](c3ccc(-c4cccnc4)cc3)[C@H]2C1	none
COc1ccc(NC(=O)Nc2cccc3c2O[C@H](CN(C)Cc2ccc(C(=O)O)cc2)[C@H](C)CN([C@@H](C)CO)C3=O)cc1	none
Cc1cccc(-c2ccc([C@@H]3[C@@H](CO)N4C(=O)CN(C(=O)NC5CCCCC5)C[C@@H]34)cc2)c1	IDE exosite FP -16.6
COc1ccc(C[C@H]2CCn3nncc3COCCCNC2=O)cc1	none
CC(C)C#Cc1ccc([C@H]2[C@H](CO)N3C(=O)CN(C(=O)NC4CCCC4)C[C@@H]23)cc1	none
O=C(c1cccc(F)c1)N1CC(=O)N2[C@@H](CO)[C@H](c3ccc(C#Cc4ccc(F)cc4)cc3)[C@@H]2C1	none
CC(=O)N1[C@H](CO)[C@H](c2ccccc2)[C@@H]1CN(C(=O)c1ccc(F)cc1)C(C)C	none
O=C(Cc1ccccn1)N1CC2(C1)[C@@H](c1ccccc1)[C@H](CO)N2C(=O)c1ccncc1	IDE exosite FP -3.6
O=S(=O)(c1cccs1)N1CCCCN2[C@H](C1)[C@H](c1ccc(C3=CCCC3)cc1)[C@@H]2CO	none
CCC(=O)NC[C@H]1N[C@H](CO)[C@@H]1c1ccc(-c2cccc(C#N)c2)cc1	none
O=C1CNC[C@H]2[C@H](c3ccc(C#CC4CCCCC4)cc3)[C@@H](CO)N12	none
C/C=C/c1ccc([C@H]2[C@@H](CO)N3C(=O)CN(C(=O)c4ccc(F)cc4)C[C@@H]23)cc1	none
COc1ccc(-c2ccc([C@@H]3[C@H](C#N)N(C(=O)c4cccnc4)[C@H]3CO)cc2)cc1	none
C/C=C/c1ccc([C@H]2[C@@H](CO)N3CCCCN(C(=O)NC4CCCC4)C[C@H]23)cc1	none
OC[C@H]1[C@H](c2ccc(/C=C/c3ccccc3)cc2)[C@@H]2CN(Cc3cccnc3)CCCCN12	none
COc1cccc(C#Cc2ccc([C@H]3[C@H](C#N)N(C(=O)C4CC4)[C@H]3CO)cc2)c1	none
Cc1ccccc1S(=O)(=O)Nc1ccc2c(c1)C(=O)N(C)[C@H]1CC[C@H](CC(=O)O)O[C@@H]1CO2	none
COc1ccc(C#Cc2ccc([C@@H]3[C@H]4CN(C(C)=O)CC(=O)N4[C@H]3CO)cc2)cc1	none
Cc1cccc(-c2ccc([C@H]3[C@@H](CO)N4C(=O)CN(C(=O)c5cnccn5)C[C@@H]34)cc2)c1	IDE exosite FP -9.3
COc1ccc(C[C@H]2CCn3nncc3COC[C@H](CC(C)C)NC2=O)cc1	none
O=S(=O)(Cc1ccccc1)N1C[C@@H]2N[C@H](C1)C2c1ccc(-c2ccccc2)cc1 (some centres not stated)	none
COc1cccc(-c2ccc([C@@H]3[C@@H](CO)N4CCCCN(S(=O)(=O)c5cccs5)C[C@H]34)cc2)c1	none
CN1C(=O)c2cc(NC(=O)c3cccc(F)c3)ccc2OC[C@H]2O[C@@H](CC(=O)NCc3ccccc3Cl)CC[C@H]21	none
C[C@@H]1CCCCO[C@@H](CN(C)C(=O)Nc2cccc3ccccc23)[C@H](C)CN([C@H](C)CO)C(=O)c2cc(NC(=O)CCC(F)(F)F)ccc2O1	none
COc1cccc(CN2CCCCN3[C@H](C2)[C@H](c2ccc(-c4cccnc4)cc2)[C@@H]3CO)c1	none
CO[C@H]1CN(C)C(=O)c2cc(NC(=O)c3ccc(Oc4ccccc4)cc3)ccc2OC[C@H](C)NC[C@@H]1C	none
CCCC#Cc1ccc([C@H]2[C@@H](CO)N3CCCCN(Cc4cncnc4)C[C@H]23)cc1	none
OC[C@H]1[C@H](c2ccc(C#Cc3ccccc3)cc2)[C@H]2CN(Cc3cncnc3)CCCCN21	IDE exosite FP -7.8
CN(C)CC#Cc1ccc([C@@H]2[C@@H](CO)N3CCCCN(CC4CC4)C[C@@H]23)cc1	none
OC[C@H]1[C@@H](c2ccc(-c3ccc(F)cc3)cc2)[C@H]2CN(Cc3cccnc3)CCCCN21	none
O=S(=O)(c1ccccc1)N1C[C@@H]2N[C@H](C1)C2c1ccc(-c2ccc(F)cc2)cc1 (some centres not stated)	none
O=C(Nc1ccccc1F)N1CCCCN2[C@H](C1)[C@H](c1ccc(C#Cc3ccccc3)cc1)[C@@H]2CO	none
O=C(CN1CCOCC1)N1CCCCN2[C@@H](CO)[C@@H](c3ccc(C#Cc4ccccc4F)cc3)[C@@H]2C1	IDE exosite FP -4.6
Cc1cccc(-c2ccc([C@@H]3[C@@H](CO)N4CCCCN(C(=O)c5ccncc5)C[C@@H]34)cc2)c1	IDE exosite FP -3.1
CC(C)C#Cc1ccc([C@@H]2[C@@H](CO)N3C(=O)CN(C(=O)NC4CCCC4)C[C@H]23)cc1	none
OC[C@@H]1[C@@H](c2ccc(/C=C/c3ccccc3)cc2)[C@H]2CN(Cc3cccnc3)CCCCN12	IDE exosite FP -5.2
CCCNC(=O)N1[C@@H](CO)[C@@H](c2ccc(-c3ccccc3)cc2)[C@@H]1CNC(C)=O	none
Cc1cccc(-c2ccc([C@H]3[C@H](CO)N4CCCCN(C(=O)c5ccncc5)C[C@@H]34)cc2)c1	none
CCC(=O)NC[C@@H]1[C@@H](c2ccc(C3=CCCC3)cc2)[C@@H](CO)N1C(C)=O	none
O=C(c1ccc2c(c1)OCO2)N1CC(=O)N2[C@H](C1)[C@H](c1ccc(C#CCC3CCCC3)cc1)[C@@H]2CO	none
COc1cccc(NC(=O)N[C@@H]2CC[C@@H](CC(=O)N3CCN(C)CC3)O[C@@H]2CO)c1	none
CCCC#Cc1ccc([C@@H]2[C@@H](CO)N3C(=O)CN(C(=O)Nc4ccccc4F)C[C@@H]23)cc1	none
C/C=C/c1ccc([C@H]2[C@@H](CO)N(S(C)(=O)=O)[C@H]2CN(CC)C(C)=O)cc1	none
CO[C@@H]1CN(C)C(=O)c2cc(NC(=O)c3cnccn3)ccc2OC[C@@H](C)NC[C@H]1C	none
COc1ccc(CNC(=O)C[C@@H]2CC[C@H](NC(=O)CN(C)C)[C@H](CO)O2)cc1	none
CCS(=O)(=O)N1CCCCN2[C@H](CO)[C@H](c3ccc(-c4ccc(C(=O)N(C)C)cc4)cc3)[C@H]2C1	none
COc1ccc(-c2ccc([C@H]3[C@H]4CN(C(=O)C5CCCC5)CC(=O)N4[C@H]3CO)cc2)cc1	none
O=C(Cc1cccnc1)N1[C@H](CO)[C@H](c2ccccc2)[C@@H]1CNCC1CCC1	none
CC(C)NC(=O)N1CCCCN2[C@H](CO)[C@H](c3ccc(Br)cc3)[C@@H]2C1	none
COCC(=O)N1CCCCN2[C@H](C1)[C@@H](c1ccc(-c3cccc(C)c3)cc1)[C@@H]2CO	IDE exosite FP -5
C/C=C/c1ccccc1[C@H]1[C@@H](CO)N(C(=O)CN2CCOCC2)[C@H]1C#N	none
CC(C)C#Cc1ccc([C@@H]2[C@H](CO)N3C(=O)CN(C(=O)NC4CCCC4)C[C@@H]23)cc1	none
CN1CCN(C(=O)[C@@H]2[C@@H](CO)[C@@H]3Cn4c(ccc(-c5ccncc5)c4=O)[C@@H]3N2CC2CC2)CC1	none

Screens deposited in PubChem BioAssay by Broad Institute.
